Assay results published in the supplement of paper PMC8728848.
The sample as a whole holds a higher share of the strongest signals than the screen did.

Experiments:
Assay in all cases: glycan array binding signal (z-score within array); higher = stronger binding
Conditions in all cases: glycan notation: IUPAC condensed, linker removed
[1] = molecular target: Fuc(a1-2)Gal(b1-3)GlcNAc(b1-3)GalNAc
How it was run: (§1)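 Columns mapping to the same glycan were averaged after glycan names were converted to IUPAC-condensed notation. The data come from 3228 arrays in the Consortium for Functional Glycomics database, limited to those with an available protein sequence. Binding is reported as a within-array Z-score averaged across arrays of one protein sequence and across linkers.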

Fuc(a1-2)Gal(b1-4)Glc6S = molecular target: Fuc(a1-2)Gal(b1-4)Glc6S
How it was run: as §1

[2] = molecular target: Fuc(a1-2)Gal(b1-4)GlcNAc(b1-3)Gal(b1-4)GlcNAc
How it was run: as §1

[3] = molecular target: Fuc(a1-2)Gal(b1-4)GlcNAc(b1-3)Gal(b1-4)GlcNAc(b1-2)Man(a1-3)[Fuc(a1-2)Gal(b1-4)GlcNAc(b1-3)Gal(b1-4)GlcNAc(b1-2)Man(a1-6)]Man(b1-4)GlcNAc(b1-4)GlcNAc
How it was run: as §1

[4] = molecular target: Fuc(a1-2)Gal(b1-4)GlcNAc(b1-3)Gal(b1-4)GlcNAc(b1-3)Gal(b1-4)GlcNAc
How it was run: as §1

[5] = molecular target: Fuc(a1-2)Gal(b1-4)GlcNAc(b1-3)GalNAc
How it was run: as §1

[6] = molecular target: Fuc(a1-2)[Gal(a1-3)]Gal(b1-4)GlcNAc(b1-3)[Fuc(a1-2)[Gal(a1-3)]Gal(b1-4)GlcNAc(b1-6)]GalNAc
How it was run: as §1

[7] = molecular target: Fuc(a1-2)[Gal(a1-4)]Gal(b1-4)GalNAc
How it was run: as §1

[8] = molecular target: Fuc(a1-2)[GalNAc(a1-4)]Gal(b1-4)GlcNAc
How it was run: as §1

[9] = molecular target: Fuc(a1-3)[Gal(b1-4)]GlcNAc(b1-4)Gal(b1-4)[Fuc(a1-3)]GlcNAc
How it was run: as §1

Fuc(a1-4)GlcNAc = molecular target: Fuc(a1-4)GlcNAc
How it was run: as §1

Gal(a1-3)Gal(b1-3)Glc = molecular target: Gal(a1-3)Gal(b1-3)Glc
How it was run: as §1

[10] = molecular target: Gal(a1-3)Gal(b1-4)GlcNAc(b1-6)GalNAc
How it was run: as §1

[11] = molecular target: Gal(a1-4)Gal(b1-3)GlcNAc(b1-2)Man(a1-3)[Gal(a1-4)Gal(b1-3)GlcNAc(b1-2)Man(a1-6)]Man(b1-4)GlcNAc(b1-4)GlcNAc
How it was run: as §1

Gal(a1-4)Gal(b1-4)GlcNAc = molecular target: Gal(a1-4)Gal(b1-4)GlcNAc
How it was run: as §1

Gal(b1-3)Gal = molecular target: Gal(b1-3)Gal
How it was run: as §1

Gal(b1-3)Gal(b1-4)GlcNAc = molecular target: Gal(b1-3)Gal(b1-4)GlcNAc
How it was run: as §1

Gal(b1-3)GalNAc = molecular target: Gal(b1-3)GalNAc
How it was run: as §1

[12] = molecular target: Gal(b1-3)GalNAc(b1-3)Gal(b1-4)GlcNAc
How it was run: as §1

[13] = molecular target: Gal(b1-3)GlcNAc(b1-3)GalNAc
How it was run: as §1

[14] = molecular target: Gal(b1-3)GlcNAc(b1-6)Gal(b1-4)GlcNAc
How it was run: as §1

[15] = molecular target: Gal(b1-3)[Fuc(a1-4)]GlcNAc(b1-3)Gal(b1-4)[Fuc(a1-3)]GlcNAc
How it was run: as §1

[16] = molecular target: Gal(b1-4)GalNAc(b1-3)[Fuc(a1-2)]Gal(b1-4)GlcNAc
How it was run: as §1

Gal(b1-4)Glc6S = molecular target: Gal(b1-4)Glc6S
How it was run: as §1

[17] = molecular target: Gal(b1-4)GlcNAc(b1-2)[Gal(b1-4)GlcNAc(b1-6)]Man(a1-6)[Gal(b1-4)GlcNAc(b1-2)Man(a1-3)]Man(b1-4)GlcNAc(b1-4)[Fuc(a1-6)]GlcNAc
How it was run: as §1

[18] = molecular target: Gal(b1-4)GlcNAc(b1-2)[Gal(b1-4)GlcNAc(b1-6)]Man(a1-6)[GlcNAc(b1-4)][Gal(b1-4)GlcNAc(b1-2)Man(a1-3)]Man(b1-4)GlcNAc(b1-4)GlcNAc
How it was run: as §1

[19] = molecular target: Gal(b1-4)GlcNAc(b1-3)Gal(b1-4)GlcNAc(b1-2)Man(a1-3)[Gal(b1-4)GlcNAc(b1-3)Gal(b1-4)GlcNAc(b1-2)Man(a1-6)]Man(b1-4)GlcNAc(b1-4)GlcNAc
How it was run: as §1

[20] = molecular target: Gal(b1-4)GlcNAc(b1-3)Gal(b1-4)GlcNAc(b1-3)Gal(b1-4)GlcNAc
How it was run: as §1

[21] = molecular target: Gal(b1-4)GlcNAc(b1-3)Gal(b1-4)GlcNAc(b1-3)Gal(b1-4)GlcNAc(b1-2)Man(a1-3)[Gal(b1-4)GlcNAc(b1-3)Gal(b1-4)GlcNAc(b1-3)Gal(b1-4)GlcNAc(b1-2)Man(a1-6)]Man(b1-4)GlcNAc(b1-4)[Fuc(a1-6)]GlcNAc
How it was run: as §1

[22] = molecular target: Gal(b1-4)GlcNAc(b1-3)Gal(b1-4)GlcNAc(b1-3)Gal(b1-4)GlcNAc(b1-2)[Gal(b1-4)GlcNAc(b1-3)Gal(b1-4)GlcNAc(b1-3)Gal(b1-4)GlcNAc(b1-6)]Man(a1-6)[Gal(b1-4)GlcNAc(b1-3)Gal(b1-4)GlcNAc(b1-3)Gal(b1-4)GlcNAc(b1-2)Man(a1-3)]Man(b1-4)GlcNAc(b1-4)[Fuc(a1-6)]GlcNAc
How it was run: as §1

B1: Gal 7 (Homo sapiens) (protein)
chain: MSNVPHKSSLPEGIRPGTVLRIRGLVPPNASRFHVNLLCGEEGGSDAALHFNPRLDTSEVVFNSKEGGSWGREERGPGVPFGRGQPFEVLIIASDDGFKAVVGDAQYHHFRHRLPLARVRLVEVGGDVQLDSVRIF
glycan array binding signal (z-score) [1]: -0.125
glycan array binding signal (z-score) (Fuc(a1-2)Gal(b1-4)Glc6S): 0.834
glycan array binding signal (z-score) [2]: 5.81
glycan array binding signal (z-score) [3]: 5.09
glycan array binding signal (z-score) [4]: 7.12
glycan array binding signal (z-score) [5]: 0.082
glycan array binding signal (z-score) [6]: -0.267
glycan array binding signal (z-score) [7]: -0.319
glycan array binding signal (z-score) [8]: -0.23
glycan array binding signal (z-score) [9]: -0.214
glycan array binding signal (z-score) (Fuc(a1-4)GlcNAc): -0.324
glycan array binding signal (z-score) (Gal(a1-3)Gal(b1-3)Glc): 1.04
glycan array binding signal (z-score) [10]: -0.147
glycan array binding signal (z-score) [11]: -0.011
glycan array binding signal (z-score) (Gal(a1-4)Gal(b1-4)GlcNAc): -0.251
glycan array binding signal (z-score) (Gal(b1-3)Gal): -0.328
glycan array binding signal (z-score) (Gal(b1-3)Gal(b1-4)GlcNAc): -0.341
glycan array binding signal (z-score) (Gal(b1-3)GalNAc): -0.006
glycan array binding signal (z-score) [12]: 0.962
glycan array binding signal (z-score) [13]: 0.04
glycan array binding signal (z-score) [14]: -0.33
glycan array binding signal (z-score) [15]: -0.289
glycan array binding signal (z-score) [16]: -0.367
glycan array binding signal (z-score) (Gal(b1-4)Glc6S): 0.576
glycan array binding signal (z-score) [17]: 0.141
glycan array binding signal (z-score) [18]: -0.186
glycan array binding signal (z-score) [19]: 2.23
glycan array binding signal (z-score) [20]: 0.945
glycan array binding signal (z-score) [21]: 4.99
glycan array binding signal (z-score) [22]: 4.93
